CRFR2-BP antag: antagonists of CRF-binding protein/CRF-R2 receptor complex | inhibition, % at 11.8 µM | AID 588475 | actives 0.59% (n = 350,000) | HEK293 CRF-R2/CRF-BP, CRF-induced calcium fluorescence;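 active means inhibition of the ligand-induced calcium signal above about 50% at the single tested concentration, limit read from the data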
NOD2-RIPK2 inh: blocks binding of human NOD2 to RIPK2 | inhibition, % at 4.98 µM | actives 0.38% (n = 360,000) | CHO BLA complementation NOD2-RIPK2, CCF4 ratio | O43353; in the data active means inhibition above about 21%;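 further: 0% = vehicle only and 100% = reference blocker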
TLR4 MyD88 comp: inhibitors of human TLR4-MyD88 binding; AID 861; O00206+Q99836; HeLa CL3-4 TLR4/MyD88 BLA complementation, FRET ratio; inhibition, % at 8.4 µM; actives 0.18% (n = 200,000); in the data active means inhibition above about 25%;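 further: 0% = vehicle and 100% = reference inhibitor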
TLR9-MyD88 block: inhibitors of human TLR9-MyD88 binding; Q9NR96+Q99836; CHO BLA complementation TLR9-MyD88, CCF4 FRET ratio; inhibition, % at 4.98 µM; actives 0.21% (n = 340,000); AID 504734;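 active means inhibition above the mean over all tested compounds plus 3 SD, cut at about 21% in these data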;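 further: 0% = DMSO only wells and 100% = clavulanate BLA inhibitor control wells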
ABHD5 PLIN5 PPI: inhibitors of human ABHD5-perilipin-5 interaction; Q00G26+Q8WTS1; Split G. princeps luciferase complementation, luminescence, 4 h; inhibition, % at 4 µM; actives 0.78% (n = 360,000);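 active means inhibition above the mean inhibition across every tested compound plus 3 SD, cut at about 22% in these data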;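 further: 0% = DMSO only wells and the 100% control is not disclosed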
m5-HT2A agonist: mouse HTR2A agonism via beta-arrestin recruitment | P35363 | CHO-K1 mHTR2A beta-arrestin complementation, luminescence; percent of 30 µM serotonin response | activation, % at 7.6 µM | actives 0.66% (n = 360,000) | AID 624169;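 active means activation above a run cutoff, the mean activation of all tested compounds plus 3 SD, cut at about 14% in these data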;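 further: 0% = plate median of compound wells and 100% = 30 µM serotonin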
MOR ag counter: activates human mu opioid receptor in HTR2A counterscreen; shares compounds with m5-HT2A agonist; AID 624380; U2OS OPRM1 beta-arrestin PathHunter, luminescence; DMSO 0%, DAMGO 9.3 µM 100%; activation, % at 9.3 µM; actives 5.3% (n = 2,300);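 active means mean activation above the mean of DMSO-only wells plus 3 SD, cut at about 0.5% in these data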
HTR2A ag conf: confirmation of mouse HTR2A serotonin receptor agonists; shares compounds with m5-HT2A agonist; CHO-K1 PathHunter beta-arrestin recruitment, luminescence; DMSO 0%, 30 µM serotonin 100%; actives 19% (n = 2,300); activation, % at 7.6 µM;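 active means mean activation across triplicates above the hit threshold derived in the original primary screen, cut at about 15% in these data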
Numbers without * were called inactive; . = no result given. Most compounds without a hit are left out; they make up all but 2.4% or so of the library.

SMILES	CRFR2-BP antag	NOD2-RIPK2 inh	TLR4 MyD88 comp	TLR9-MyD88 block	ABHD5 PLIN5 PPI	m5-HT2A agonist	MOR ag counter	HTR2A ag conf
Cc1cccc(C)c1NC(=O)C1c2ccccc2OCC(=O)N1Cc1ccco1 (stereo not given)	.	9	.	.	-3	0	.	.
C[C@H]1CN([C@@H](C)CO)C(=O)c2cccc(NC(=O)Nc3ccc(C(F)(F)F)cc3)c2O[C@@H]1CN(C)C(=O)Nc1ccc(F)cc1	-22	3	.	-7	10	-10	.	.
CCC(=O)N1CCC1(C)C(=O)NCc1ccc(SC)cc1 (stereo not given)	.	6	.	.	5	1	.	.
CCCCCCN1C(=O)CC(NC(=O)OCC2c3ccccc3-c3ccccc32)C/C=C\C1C(C)C (stereo not given)	-12	8	.	-6	-4	16*	-1	-5
CN(CCOc1ccc(Cl)cc1)C(=O)c1cc(S(=O)(=O)N2CCOCC2)ccc1N1CCCC1	-9	0	.	-1	-6	19*	-1	-4
O=C1NC[C@@H](Cc2cccc3ccccc23)N(CC2(c3ccccc3)CC2)C1=O	-17	2	.	4	6	16*	-1	-2
COc1ccc(CN2CCN(C(=O)c3ccco3)CC2)c(OC)c1OC	-3	5	.	.	10	29*	-1	78*
COc1ccccc1CC(=O)NNC(=O)c1cccs1	-16	-5	-4	7	-7	15*	-1	-1
Cc1c(CC(=O)NCC(=O)NCC(=O)N[C@@H](Cc2ccccc2)C(=O)O)c(=O)oc2c(C)c(O)ccc12	.	2	.	.	-5	6	.	.
COc1cccc(-c2oc3c(c2-c2ccc(Br)nc2)C(O)CCC3)c1 (stereo not given)	.	5	.	.	-6	-3	.	.
COC(=O)[C@@]12C[C@@H](CC(=O)NCc3ccc(C)o3)C(=O)N(CCc3ccc(OC)c(OC)c3)C1=CCC(C)(C)C2	.	0	.	.	10	5	.	.
O=C(N/N=C/c1ccc(OC(=O)c2ccccc2)c([N+](=O)[O-])c1)c1ccc(O)cc1	-29	0	-6	-1	10	16*	-1	-6
CN(Cc1ccccc1)CC(O)COc1ccc(CNCCOc2cccnc2)cc1 (stereo not given)	7	-10	-4	-1	3	18*	-1	38*
COc1ccc(N2C(=O)CSC2c2cccc(OC)c2OC)cc1 (stereo not given)	-10	1	-6	-7	5	19*	-1	-2
COc1ccc(-c2nc3c4ccccc4ccn3c2Cc2cccc(F)c2)cc1OC	.	-5	.	.	-1	-6	.	.
COC(=O)c1cc2n3ccccc3c(C)c(-c3ccccc3)c-2c1C(=O)OC	-7	-10	0	-1	9	18*	0	1
CN(C(=O)CN1C(=O)NC2(CCc3ccccc32)C1=O)C1CCS(=O)(=O)C1 (stereo not given)	-13	-9	.	-3	1	18*	-1	-2
CC1CCCCN1CCCNC(=O)c1ccc2c(c1)NC(=O)CN2C (stereo not given)	8	6	.	-91	10	6	.	.
CC[N+](C)(CC)CC(O)COCC1COc2ccccc2O1 (stereo not given)	-22	-3	0	2	5	16*	-1	-2
CCCn1c(Cc2ccccc2)n[nH]c1=S	8	-6	6	-9	-6	0	.	.
COc1cc(OC)c(NC(=O)c2cncn2-c2ccc(F)cc2)cc1Cl	-2	-1	.	-9	-7	15*	0	2
CCOC(=O)Nc1ccc2c(c1)Cc1cc([N+](=O)[O-])ccc1-2	-8	15	.	6	-3	-2	.	.
Cc1cccc(C2CN(C)CCc3c2cc(O)c(O)c3Cl)c1 (stereo not given)	-44	-6	.	-6	-8	22*	0	34*
Cc1cccc(NS(=O)(=O)c2ccc(NC(=O)N3CCCCC3)cc2)c1	-4	-10	.	-9	-6	15*	0	-4
Nc1ccc(S(=O)(=O)Nc2ccnn2-c2ccccc2)cc1	-24	-12	.	-4	4	19*	-1	-4
SMILES	CRFR2-BP antag	NOD2-RIPK2 inh	TLR4 MyD88 comp	TLR9-MyD88 block	ABHD5 PLIN5 PPI	m5-HT2A agonist	MOR ag counter	HTR2A ag conf
COc1ccc(N2CCN(C(=O)CCS(=O)(=O)c3ccc4c(c3)CCN4C(=O)C3CC3)CC2)cc1	2	-3	.	7	-6	16*	-1	-3
COc1cc(C(O)c2nc(-c3cccc(NC(C)=O)c3)cs2)ccc1F (stereo not given)	.	10	.	.	3	-2	.	.
O=S(=O)(Nc1cccc(-n2cnnn2)c1)c1ccccc1	-6	0	.	6	1	15*	0	1
Cn1c(NC(=O)C[n+]2cc(-c3ccc(F)cc3)n3c2CCC3)cc(=O)n(C)c1=O	-7	2	6	7	2	15*	-1	-3
O=[N+]([O-])c1cc(-c2nnc(Nc3ccc(O)cc3)c3ccccc23)ccc1N1CCOCC1	1	-13	2	4	7	31*	0	21*
CCOC(=O)c1nn(-c2ccccc2)c2nc(-c3ccc(OC)cc3)c(C#N)c(=O)n12	-2	4	-3	-8	2	19*	0.6*	8
CCC(=O)Nc1ccc(S(=O)(=O)NC[C@H]2O[C@@H](n3cnc4c(=O)[nH]c(N)nc43)[C@H](O)[C@@H]2O)cc1	.	10	.	.	10	-3	.	.
O=C(c1ccccc1)N1CCN(c2ncccn2)CC1	3	-6	.	1	3	-3	.	.
CC(C)(C)c1ccc(C(=O)N2CCOC23CCCCC3)cc1	.	-3	.	.	3	1	.	.
Cc1ccc(C)c(OCC(=O)NCC2COc3ccccc3O2)c1 (stereo not given)	3	-5	.	1	7	5	.	.
O=C(O)c1ccccc1Nc1ccnc(C(F)(F)F)c1	-5	-3	.	3	6	19*	-1	-1
O=C(O)CCC(=O)N1CCc2cc(S(=O)(=O)N3CCN(c4ccc(F)cc4)CC3)ccc21	21	-12	4	-7	-3	15*	0	-1
Cc1ccc(S(=O)(=O)NC2=NCN(Cc3ccccc3)CN2)cc1	6	1	5	-1	0	-7	.	.
COC(=O)c1[nH]c2ccccc2c1NC(=O)CCN1CCSCC1	2	3	-16	0	-3	16*	-1	-4
COc1ccc(-c2cc(C(=O)Nc3cc(OC)c(OC)c(OC)c3)[nH]n2)c(C)c1	.	-15	.	.	4	0	.	.
C[C@H]1CN([C@@H](C)CO)C(=O)c2cc(Br)cnc2O[C@@H]1CN(C)S(=O)(=O)c1cn(C)cn1	-1	4	.	6	1	1	.	.

Bioassay records: PubChem BioAssay, several laboratories
